Drawing on PubChem BioAssay (NCATS), this text covers outcome, max response and Potency for 39 compounds.

Inconclusive results are not listed. Active and inactive are the calls of the source. The call rests on the fitted dose curve; in most records, active means well fitted inhibition curve with a large enough effect; inconclusive means small, poorly fitted or top-dose-only effect; inactive means flat fitted curve, though single readings scatter.
On the % scale 0 is the no-effect control and ±100 the full control effect; potency means the concentration at half of the fitted maximal effect.

This assay has as its system KB-3-1. The assay can be described thus: Cytotoxic Profiling of Annotated Libraries Using Quantitative High-Throughput Screening (AID 1296008). Further: nearly all actives have a fitted effect of over 60% in size. The note with it: Five cell lines viability, CellTiter-Glo ATP luminescence, 48-72 h; max response: stronger effect = lower value. An outline of the steps: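 Compounds were pin-transferred onto cells and incubated 48 or 72 hr at 37 degree Celsius, 95% humidity. CellTiter-Glo was added, plates sat 10 min at room temperature, then ATP-coupled luminescence was imaged as the viability read-out.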
A general note: ATP-based viability assays read luminescence as a measure of living cells.
Turning to `CC#CC(=O)N1CCC[C@H]1c1nc(-c2ccc(C(=O)Nc3ccccn3)cc2)c2c(N)nccn12`, the compound was called inactive. For `C[C@@H]1O[C@@H](O[C@H]2[C@H](O[C@H]3[C@H](O[C@H]4CC[C@@]5(C)C(CC[C@]6(C)C5CC=C5[C@@H]7CC(C)(C)C[C@@H](O)[C@]7(C)CC[C@]56C)[C@@]4(C)CO)O[C@H](C(=O)O)[C@@H](O)[C@@H]3O)OC[C@H](O)[C@@H]2O)[C@H](O)[C@H](O)[C@H]1O` (some centres undefined), the max response was -1.37% (inactive). Consider `CN(C)c1nc(NC2CCC(NCCc3ccc(Br)cc3OC(F)(F)F)CC2)nc2ccccc12` (centres undefined), for which the Potency is 4.61 µM (active).

Regarding `C[C@H](Oc1ccc(S(C)(=O)=O)cc1C(=O)N1CCN(c2ncc(C(F)(F)F)cc2F)CC1)C(F)(F)F`, the max response is 4.57% (inactive). On to `Nc1nccn2c(C3CCC(C(=O)O)CC3)nc(-c3cc4cccc(Cl)c4[nH]3)c12` (centres undefined), for which the Potency is 1.84 µM (active). With `C[C@H](NC(c1cccc(C[P+](=O)O)c1)[C@H](C)O)c1ccc(Cl)c(Cl)c1` (some centres undefined), the outcome was inactive. On to `C=C(C(=O)OC)C1C(O)CC2(C)C(=O)CCC(O)(CO)C2C1O` (centres undefined), for which the max response was -0.746% (inactive).

Consider `Cc1[nH]nc(C(F)(F)F)c1Cc1sc2c(c1C(=O)N1C[C@](C)(O)CO1)c(=O)n(C)c(=O)n2C(C)C`, for which the max response is 1.3% (inactive). Consider `C/C=C/c1ccc2oc(-c3ccc(O)c(OC)c3)c(C)c2c1`, for which the max response is 6.52% (inactive).

On to `CC(C)=CCC[C@](C)(O)[C@H]1CC[C@]2(C)[C@@H]1[C@H](O)CC1[C@@]3(C)CC[C@H](O)C(C)(C)[C@@H]3[C@@H](O[C@@H]3O[C@H](CO)[C@@H](O)[C@H](O)[C@H]3O[C@@H]3O[C@H](CO)[C@@H](O)[C@H](O)[C@H]3O)C[C@]12C` (some centres undefined), for which the max response was 3.39% (inactive). For `COc1cc2c(cc1OC)N1C(=O)C[C@]34C=CCN5CC[C@@H]2[C@@H](CC3)[C@]514`, the max response is 7.8% (inactive). Take `C=CC(C)(O)C(O)CC1C(C)(O)C(O)C(O)C2C(C)(C)CCCC21C` (centres undefined): the max response is -10.5% (inactive). As for `CNC(=S)NS(=O)(=O)c1cc(CCNC(=O)c2cc(Cl)ccc2OC)ccc1OC`, the max response is -4.17% (inactive). As to `O=C1CC2(CCCC2)[C@H](O)C(=O)N1CCCCN1CCN(c2ncccn2)CC1`, the max response was -7.77% (inactive). Consider `C=C1CC23CC1CCC2C12OC(=O)C(C)(CCC1O)C2C3C(=O)O` (centres undefined), for which the outcome was inactive. In the case of `Cc1cc(Nc2cc(N3CCN(C)CC3)nc(/C=C/c3ccccc3)n2)n[nH]1`, the Potency was 1.16 µM (active).

As to `CC(C)NCC(C(=O)N1CCN(c2ncnc3c2C(C)CC3O)CC1)c1ccc(Cl)cc1` (centres undefined), the max response is -24.2% (inactive). Turning to `CC(=O)c1ccc(O[C@@H]2O[C@H](CO)[C@@H](O)[C@H](O)[C@H]2O)cc1`, the max response was 2.85% (inactive). Take `CN(C)CCn1cc(S(=O)(=O)c2cccc(F)c2)c2cccnc21`: the max response was 1.25% (inactive).

Take `C=C1OC2CC(C(=O)O)C=CC2NC1=O` (centres undefined): the max response was 3.04% (inactive). The same measure, in the same setting: under `O=C(O)c1ccc(CN2CCC(CN[C@@H]3C[C@H]3c3ccccc3)CC2)cc1` stands 6.54% (inactive). Take `CCc1c(C)nc2c(-c3cnn(-c4cc(CO)ccn4)c3)c[nH]n2c1=O`: the max response is -1.88% (inactive). As for `CC1C(=O)CC2C3CCC(C(=O)O)C12CC3(C)CO` (centres undefined), the max response was 0.285% (inactive). Consider `C[C@H](NC(c1cccc2[nH]c(=O)c(=O)[nH]c12)P(=O)(O)O)c1ccc(Br)cc1` (some centres undefined), for which the outcome was inactive. Turning to `COC(=O)C12CCC(C)C(C)C1C1=CCC3C4(C)CCC(OC(C)=O)C(C)(C)C4CCC3(C)C1(C)CC2` (centres undefined), the max response is 5.8% (inactive).

As to `CO[C@H]1/C=C/[C@@](C)(O)/C=C/C(=O)O[C@H](C)[C@@H](C)CC/C=C/1C`, the max response is -8.74% (inactive). Take `CC(O)/C=C/C1OC(=O)CC1Nc1ccc(C(=O)O)cc1` (centres undefined): the max response is 5.7% (inactive). `CC/C=C\C/C=C\C/C=C\CCCCCCCC(=O)OCC(O)COC1OC(CO)C(O)C(O)C1O` (centres undefined): the outcome was inactive. As for `C/C=C1\[C@H](O[C@@H]2O[C@H](CO)[C@@H](O)[C@H](O)[C@H]2O)OC=C2C(=O)OCCc3ccc(O)c(c3)Oc3ccc(cc3)CCOC(=O)C[C@H]21`, the max response is -9.35% (inactive). With `CC(=O)OC[C@@]12C(=O)C[C@@H](C)[C@]3(C[C@@H](c4ccoc4)O[C@H]3OC(C)=O)[C@H]1CCC[C@]21CO1`, the max response was -1.02% (inactive). Regarding `N[C@@]1(C(=O)O)CC[C@H]2[C@H](C(=O)O)[C@H]21`, the max response was 2.99% (inactive). Turning to `CC[C@@](C)(Nc1ccnc(-c2c[nH]c3ncccc23)n1)C(=O)NCC(F)(F)F`, the call was inactive. As for `CCOc1cc(N2CCC(O)CC2)ccc1Nc1ncc2c(n1)N(C1CCCC1)CCC(=O)N2C`, the Potency is 7.31 µM (active).

Turning to `COC1CC(O[C@H]2CC[C@@]3(C)C(=CC[C@]4(O)C3[C@H](OC(C)=O)[C@@H](OC(=O)c3ccccc3)[C@]3(C)[C@@H](C(C)=O)CC[C@@]34O)C2)OC(C)C1OC1CC(OC)C(OC2CC(OC)C(OC3OC(C)C(OC4OC(CO)C(O)C(O)C4O)C(OC)C3O)C(C)O2)C(C)O1` (some centres undefined), the max response is 0.0608% (inactive).

In the case of `CC(C)C(CO)Nc1nc(Nc2ccc(C(=O)O)c(Cl)c2)c2ncn(C(C)C)c2n1` (centres undefined), the max response is 1.82% (inactive).

As for `CC1OC(O[C@H]2CC[C@@]3(C)C(CC[C@]4(C)C3CC=C3C5CC(C)(C)CC[C@]5(C(=O)OC5OC(CO)C(OC6OC(COC7OCC(O)C(O)C7O)C(O)C(O)C6O)C(O)C5O)CC[C@]34C)C2(C)C)C(O)C(O)C1OC1OCC(OC2OCC(O)C(O)C2O)C(O)C1O` (some centres undefined), the call was inactive. As for `CCN1CCN(Cc2ccc(Nc3ncc(F)c(-c4cc(F)c5nc(C)n(C(C)C)c5c4)n3)nc2)CC1`, the Potency was 6.51 µM (active). With `O=S(=O)(NCC1CC1)c1ccc(Nc2nccc(N3CCCc4cc(O)ccc43)n2)cc1`, the Potency was 14.6 µM (active). Turning to `CCNC(=O)Nc1ccc(-c2nc3c(c(N4CCOC[C@@H]4C)n2)CCN(c2ncccn2)C3)cc1`, the Potency was 0.291 µM (active).
